# Assay outcomes: PubChem, National Center for Advancing Translational Sciences (NCATS)
# Only some compounds are listed: those with a hit (about 6.5% of all), similar ones and a draw of the others.
# LASV entry inh: Lassa virus entry inhibition | Lassa virus pseudotype entry inhibition, cell reporter | actives 1.2% (n = 300,000) | Potency, µM (top dose mostly 37.9 µM), without a hit: at the top dose activity change, negative = inhibition, usual class: inhibitors; calls by dose curve; tested in HEK293 cells; note: potency is the fitted concentration of half-maximal effect; nearly all actives have a fitted effect of over 50% in size
# FMDV inh: blocks foot and mouth disease virus; AID 1159524; FMDV antiviral cell-based qHTS; actives 1.2% (n = 410,000); Potency, µM (series often up to 57.9 µM), without a hit: at the top dose activity change, negative = inhibition, usual class: inhibitors; calls by dose curve; tested in HEK293T cells; note: read-out not given here; potency is the fitted concentration of half-maximal effect; nearly all actives have a fitted effect of over 45% in size
# VACV Venus inh: vaccinia inhibition (Venus reporter) | actives 0.46% (n = 330,000) | Vaccinia virus Venus reporter expression, fluorescence | Potency, µM (highest dose often 36.5 µM), without a hit: at the highest dose activity change, negative = inhibition, actives largely listed as inhibitors; calls by dose curve; tested in A549 cells; note: potency is the fitted concentration of half-maximal effect; nearly all actives have a fitted effect of over 30% in size
# HCMV inh: inhibitors of human cytomegalovirus; HFF cells, HCMV-luciferase reporter, 72 h; active compounds read low; activity change, negative = inhibition, % at 57.5 µM; actives 4.5% (n = 410,000); in the data active = activity change below about -60%; inconclusive = no clear call, values can overlap the other calls; inactive = above about -39%
#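 Luciferase read-out from HCMV-luciferase-infected HFFs (MOI 1 PFU/cell) 72 h post infection at 37C; compounds added after 16 h cell attachment; activity normalized between buffer-only basal and Salinomycin (10uM) inhibitor controls.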
# MARV entry inh: Marburg virus entry inhibition | Marburg virus pseudotyped entry inhibition, cell reporter | Potency, µM (series often up to 37.8 µM), for the others: at the top dose activity change, negative = inhibition, usual class: inhibitors | actives 1.8% (n = 300,000) | AID 540276; calls by dose curve; tested in HEK293 cells; note: potency is the fitted concentration of half-maximal effect
# VACV mCherry inh: inhibitors of vaccinia virus infection (mCherry reporter signal); actives 0.63% (n = 310,000); AID 720579; Potency, µM (highest dose often 36.5 µM), without a hit: top-dose activity change, negative = inhibition, hits mostly inhibitors; Vaccinia virus mCherry reporter infection, fluorescence; calls by dose curve; tested in A549 cells; note: potency is the fitted concentration of half-maximal effect; nearly all actives have a fitted effect of over 35% in size
# Numbers without * were called inactive; i = inactive; ? = inconclusive; · = not tested or not shown; + = active, no number; [ ] = dose if it differs, or a comment. % is set by controls: 0 for no effect and ±100 for the full control effect.
SMILES,LASV entry inh,FMDV inh,VACV Venus inh,HCMV inh,MARV entry inh,VACV mCherry inh
O=c1c2ccccc2cnn1-c1ccc2ccccc2c1,10.3µM*,?,·,45.4,?,·
C=C1C=C(C(F)F)n2ncc(C(=O)NCc3ccc(Cl)cc3)c2N1,·,·,-19.7%,·,·,-8.6%
COc1cc(Br)c(/C=C/c2ccc3cccc(O)c3n2)cc1OC,·,14.2%,·,-86.7*,·,·
C[C@]12C(=O)N(c3cccc(F)c3)C(=O)N1[C@@H]1c3ccccc3OC[C@@H]1[C@H]2c1ccccc1,·,-5.8%,-16.9%,-85.6*,·,?
Nc1cc2c3c(cccc3c1)C(=O)N(CCN1CCCC1)C2=O,?,0.0%,?,-95.6*,6.31µM*,?
CCCCNc1c(-c2ccc(OC)c(SC(C)CC)c2)nc2cnccn12 (configuration not stated),·,?,-17.6%,-19.9,·,?
COc1ccccc1-c1c(C)nn2c(N3CCC(C)CC3)cc(C)nc12,-11.2%[46.1 µM],25.1µM*,-2.5%,-27.6,?,-5.4%
CCCCNC(=O)c1nc2ccccc2nc1-c1ccc(F)c(F)c1,·,·,·,53.4,·,·
COc1ccc(C2=Nn3c(nnc3-c3ccncc3)SC2)cc1,-18.9%,3.8%,·,-36.7,?,·
Oc1c(C(Nc2nc3ccccc3s2)c2ccco2)ccc2cccnc12 (configuration not stated),?,25.7%,?,-97.6*,?,2.82µM*
COc1cc(/C=C/C(=O)OCC(=O)N2CCC(C)CC2)ccc1O,11.6%,-4.3%,-7.7%,3.3,11.9%,-4.0%
CCOc1ccccc1C1C(C(=O)Nc2ccccc2)=C(C)Nc2nc(-c3ccccc3)nn21 (configuration not stated),4.6%[46.1 µM],-18.6%,-0.7%,-10.7,-19.7%[46.1 µM],-2.4%
COc1ccc([C@H]2/C(=C(\O)c3ccccc3)C(=O)C(=O)N2c2ncccn2)cc1OC,·,·,·,·,1.0%,·
CC(Cc1ccccc1)NCc1ccccc1O (configuration not stated),22.0%,-9.1%,-12.2%,-67.4*,-2.2%[46.1 µM],-22.8%
CN(C)S(=O)(=O)c1ccc(N2CCCC2)c(C(=O)Nc2ccccc2)c1,4.9%,-19.3%,-14.1%,-67.4*,7.4%,-17.4%
CC(C)CC(=O)N(Cc1ccccc1)S(=O)(=O)c1ccc2c(c1)oc(=O)n2C,14.3%[46.1 µM],-20.4%,-18.2%,-1.4,4.5%[46.1 µM],-15.5%
CCCN(CCC)c1nn2c(=O)c(C(=O)NCc3cc(Br)ccc3OC)cnc2s1,-9.8%[46.1 µM],0.0%,-18.7%,-31.0,·,-14.4%
C=C1CC[C@H](O)C/C1=C/C=C1\CCC[C@]2(C)C([C@H](C)CCCC(C)(C)O)CC[C@@H]12 (some centres not stated),·,2.0%[6.7 µM],-6.8%[3.33 µM],·,·,-11.1%[3.33 µM]
COc1ccc(/C=C/c2onc(C)c2S(=O)(=O)N2CCC(C(=O)N3CCCCCC3)CC2)cc1,?,-20.5%,?,-69.0*,?,?
O=C(c1ccc(F)cc1)c1ccc(N2CCCCC2)cc1,·,45.1%,·,24.5,·,·
COc1ccc(/C=C2\SC(=S)N(CCC(=O)N3CCCCC3CCO)C2=O)cc1 (configuration not stated),·,?,·,-84.0*,·,·
CC(C)CC(=O)NN(C)c1nc(-c2ccccc2)nnc1C(F)(F)F,?,-5.1%,-5.6%,-9.0,-27.1%[46.1 µM],-6.4%
CCc1nnc(NC(=O)CSc2nc3c([nH]c4ccccc43)c(=O)n2-c2ccc(Cl)cc2)s1,7.94µM*,-8.2%,-17.4%,-9.5,·,-15.0%
CCOc1ccc(OCC)c(NC(=O)c2nnn(Cc3cc(Br)ccc3OC)c2N)c1,-10.1%[46.1 µM],-23.1%,-18.6%,2.9,?,-20.7%
O=C(CCCN1C(=O)/C(=C\c2ccccc2)SC1=S)Nc1cccc(C(=O)O)c1,-0.4%,-2.4%,1.9%,-16.1,5.6%[46.1 µM],i
SMILES,LASV entry inh,FMDV inh,VACV Venus inh,HCMV inh,MARV entry inh,VACV mCherry inh
O=C(CCCN1C(=O)c2cccc3cccc(c23)C1=O)NCc1ccco1,·,17.6%,-3.5%,-88.9*,·,-26.0%
CCn1c(C(=O)NCc2ccccc2C)cc2oc3ccccc3c21,·,-5.7%,16.6%,-82.4*,?,?
Cc1ccc(NC(=O)c2oc3ccc(S(=O)(=O)N4CCC5(CC4)OCCO5)cc3c2C)cc1Cl,4.3%[46.1 µM],-22.6%,-10.1%,-18.5,·,-3.5%
CN1CCN(C(=O)CCn2c(=O)c3cccn3c3cccnc32)CC1,17.1%[46.1 µM],-4.6%,-6.7%,+,14.5%[46.1 µM],-7.2%
CCOc1ccccc1C(=O)N(Cc1ccco1)Cc1ccccc1F,9.9%[46.1 µM],-13.1%,-9.5%,-30.6,-1.2%[46.1 µM],-11.0%
O=C(O)c1nn(CCOc2cccc(Cl)c2)c(=O)c2ccccc12,1.5%[46.1 µM],-10.1%,-13.7%,81.0,3.5%[46.1 µM],-3.0%
COc1ccc(N(Cc2cccs2)C(=O)COc2cccc(C)c2C)cc1,?,-23.0%,-7.1%,?,?,-12.2%
CCN(CC)CCCN1C(=O)C(=O)/C(=C(\O)c2ccc(Cl)cc2)[C@@H]1c1ccccn1,·,·,·,·,15.8%,·
CC(C)(C)n1ncc2c(=O)n(Cc3cccc(Cn4cnc5c(cnn5C(C)(C)C)c4=O)c3F)cnc21,·,11.2µM*,·,-87.7*,·,·
Cc1nn(Cc2c(F)c(F)c(F)c(F)c2F)c(C)c1NC(=O)c1nn(C)cc1[N+](=O)[O-],-23.8%[14.3 µM],-21.0%,-28.0%,-33.2,2.0%,-6.8%
COc1cccc(C2C(=O)N(C3CCCCC3)CC(=O)N2Cc2ccc(Cl)cc2)c1 (configuration not stated),-14.8%[46.1 µM],1.4%,-8.5%,-68.2*,·,-13.2%
C/C(=N\N=C1\NC(=O)C(Cc2ccccc2)S1)c1ccccc1 (configuration not stated),2.31µM*,3.4%,·,22.4,25.3%,·
Cc1c(Cl)c([N+](=O)[O-])nn1Cc1ccc(C(=O)N/N=C\c2cccc(Br)c2)o1,-27.3%,-15.7%,28.2µM*,52.3,?,·
COc1ccc(OC)c(S(=O)(=O)N2Cc3ccccc3CC2C(=O)Nc2ccc(C(C)=O)cc2)c1 (configuration not stated),-20.2%[46.1 µM],-1.3%,-17.3%,21.0,?,-13.1%
Cc1c(C)n(Cc2ccccc2)c2ccc(C(=O)O)cc12,0.1%,-18.6%,-1.8%,43.9,25.2%[14.2 µM],1.4%
O=C(N/N=C/c1ccc(OC(F)F)cc1OC(F)F)c1ccc(Br)cc1,0.0%,15.0%,·,-37.6,7.0%,·
CCCn1c(/C=N/Nc2nc3ccccc3[nH]2)nc2ccccc21,12.6µM*,?,?,-99.5*,?,10µM*
Cc1cccc(NC(=O)COC(=O)c2ccc(S(=O)(=O)N3CCCCCC3)cc2)c1,-25.6%,-7.1%,-25.2%,-99.2*,2.2%,-2.6%
Cc1ccc(S(=O)(=O)N2CCOCC2)cc1C(=O)OCC(=O)c1c(N)n(C)c(=O)n(C)c1=O,·,-21.1%,·,78.6,·,·
CCOC(=O)N1CCN(C(=O)CN(c2cccc(Cl)c2)S(=O)(=O)c2ccccc2)CC1,-26.6%[46.1 µM],12.1%,1.5%,-2.0,28.5%[46.1 µM],2.9%
CC1=C(c2ccc(C)c(C)c2)S(=O)(=O)N=C1N1CCC(C(=O)NCCc2ccc(Cl)cc2)CC1,·,-7.2%,-15.7%[7.34 µM],-17.8,3.98µM*,-9.5%[7.34 µM]
c1ccc2c(c1)OCC(c1csc3ncnc(N4CCOCC4)c13)O2 (configuration not stated),19.7%,·,-17.9%,-60.0*,4.6%,i
